# 3CLpro inhibitor – SARS-CoV 3CLpro protease inhibition; P0C6X7; 290,000 compounds, 0.14% hits; inhibition, % at 6 µM; recombinant SARS-CoV 3CLpro, quenched FRET peptide cleavage; in the data active = inhibition above about 12%
# Mtb hypoxia inh – reduces hypoxia-regulated biosensor signal in M. tuberculosis. M. tuberculosis hypoxia-regulated fluorescent reporter, fluorescence. fluorescence inhibition, % (no concentration beside the values). 300,000 compounds, 0.1% hits; in the data active = fluorescence inhibition mostly above about 23%, no sharp cut-off; inactive = mostly below about 17%
# CCHF vOTU inh-1 – blocks the CCHF virus ovarian tumor domain protease | CCHFV vOTU protease, Pep-AMC fluorescence | inhibition, % at 11.5 µM | 370,000 compounds, 0.55% hits
# PriA SSB inh – K. pneumoniae PriA-SSBct interaction inhibition; AlphaScreen SSBct-PriA binding, biotinylated peptide; 430,000 compounds, 0.6% hits; inhibition, % at 33 µM; in the data active = inhibition mostly above about 37%, no sharp cut-off; inactive = mostly below about 20%
# DUSP3 inh – blocks human VHR1 dual specificity phosphatase. P51452. inhibition, % at 13.3 µM. recombinant VHR phosphatase, pNPP absorbance. 290,000 compounds, 0.52% hits. AID 1654; in the data active = inhibition above about 50%
# Target sequence (P51452 whole entry, looked up): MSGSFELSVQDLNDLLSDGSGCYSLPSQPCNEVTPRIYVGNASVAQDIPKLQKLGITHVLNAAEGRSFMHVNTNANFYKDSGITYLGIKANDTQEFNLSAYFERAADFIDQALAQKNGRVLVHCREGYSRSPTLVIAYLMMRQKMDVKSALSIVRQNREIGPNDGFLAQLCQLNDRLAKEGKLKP
# CCHF vOTU inh-2 – confirmation of CCHF virus vOTU protease inhibitors; shares compounds with CCHF vOTU inh-1; Recombinant CCHFV vOTU, Pep-AMC fluorescence; inhibition, % at 11.5 µM; 1,900 compounds, 17% hits
# Numbers stand for hits; – = inactive; · = not tested or not shown. Only some compounds are listed: those with a hit (about 1.3% of all), similar ones and a draw of the others. Cut-off read from the data, not from the text of the source, unless noted: active = inhibition above about 30%; inactive = the rest.
SMILES,3CLpro inhibitor,Mtb hypoxia inh,CCHF vOTU inh-1,PriA SSB inh,DUSP3 inh,CCHF vOTU inh-2
Cc1csc(N/N=C/c2ccc(O)c([N+](=O)[O-])c2)n1,–,·,–,·,–,·
CCOC(=O)c1c(C)oc2c1C(=O)c1ccccc1C2=O,–,–,–,–,–,·
NCCCn1c(C(=O)c2ccc(Cl)cc2)c2ccc([N+](=O)[O-])cc2[n+]1[O-],·,–,–,–,·,·
Cc1ccc2c(c1)c1c(n2CC(O)CNC2CCCC2)CCCC1 (stereo not given),–,–,–,–,–,·
Cc1ccccc1S(=O)(=O)N1[C@@H](c2ccc(Br)cc2)C(C(=O)O)=CC[C@H]1c1ccc(Cl)cc1,·,–,45,–,·,–
Cc1cc(Nc2ccc(Br)cc2)c2c([N+](=O)[O-])ccc(C)c2n1,·,·,·,–,·,·
Cc1ccccc1SCC(=O)NNC(=O)c1ccccc1O,–,–,38.6,–,–,–
O=C(COc1ccc(NC(=O)c2ccccc2)cc1)c1ccccc1,–,–,31.2,–,–,–
CN(C)CCN(C(=O)c1ccc([N+](=O)[O-])o1)c1nc2cc3c(cc2s1)OCO3,·,·,·,–,·,·
Cc1ccc(S(=O)(=O)N2[C@@H](c3ccc(C(C)(C)C)cc3)C(C(=O)O)=CC[C@H]2c2ccc3c(c2)OCO3)cc1,·,–,30,–,·,–
CC(C)(C)c1ccc(C(=O)N2CCOC23CCCCC3)cc1,·,·,33.6,·,·,–
COc1ccc(C(O)c2nc(-c3ccccc3C)cs2)cc1 (stereo not given),·,·,34,·,·,–
O=C(NC(=S)Nc1ccccc1N1CCCCC1)c1cccs1,–,–,–,–,–,·
CCCCCCCCN1C(=O)[C@@H](CC(=O)NCc2ccccc2)C[C@@]2(C(=O)OC)C1=C[C@H](C(C)C)O[C@@H]2C1CC1,·,·,39,·,·,–
COc1cc(C(c2c(C)[nH]n(-c3ccccc3)c2=O)c2c(C)[nH]n(-c3ccccc3)c2=O)cc(OC)c1OC,–,–,80,–,–,–
O=C(O)CC1S/C(=N/N=C/c2ccc(-c3ccccc3[N+](=O)[O-])o2)NC1=O (stereo not given),–,·,35.6,·,–,–
CCCCCCCCN1C(=O)[C@@H](CC(=O)NCCCOCCCC)C[C@@]2(C(=O)OC)C1=C[C@H](COCc1ccccc1)O[C@@H]2C,·,·,30,·,·,–
COc1ccc(CCC(=O)N2CCC(S(=O)(=O)C(C)(C)C)C2)cc1Br (stereo not given),·,·,·,–,·,·
COc1cc(/C=C2\C(=O)N(c3ccccc3)N=C2C)ccc1Oc1ccc([N+](=O)[O-])cc1[N+](=O)[O-],–,–,48.5,–,–,–
Nc1ccc2nn(-c3cccc4ccccc34)nc2c1,–,·,60,–,–,–
O=S(=O)(CCc1ccccc1)NCC(O)c1ccc2c(c1)CCO2 (stereo not given),·,·,·,–,·,·
O=C(Cc1ccc(-c2ccccc2)cc1)N1CCN=C1SCc1cccc(C(F)(F)F)c1,·,·,·,–,·,·
O=C(Cc1ccccc1)Nc1cc(Cl)ccc1Sc1ccccc1,–,–,30.2,–,–,–
COc1ccc(CNC(=O)CNC(=O)N2CC(=O)Nc3ccccc32)cc1,–,–,–,–,–,·
CCN(c1cccc(C(F)(F)F)c1)S(=O)(=O)c1ccc2c(c1)CCN2C(C)=O,–,·,42,–,–,–
SMILES,3CLpro inhibitor,Mtb hypoxia inh,CCHF vOTU inh-1,PriA SSB inh,DUSP3 inh,CCHF vOTU inh-2
CC1=C(C(=O)N2CCOCC2)CC(CC(=O)NCCCN(C)C)C(=O)N1Cc1ccc(F)cc1 (stereo not given),·,·,36.9,·,·,–
CCn1cc(S(=O)(=O)N2CCc3sccc3C2)cn1,·,·,·,–,·,·
CCN1C(=O)CC(n2c(C)nc3ccccc32)C1=O (stereo not given),–,·,–,–,–,·
CCCCOc1ccc(NC(=O)NCc2sc(C)nc2C)cc1,·,·,·,–,·,·
CCOC(=O)CC1(C)Oc2ccccc2N1S(=O)(=O)c1ccc(C)cc1 (stereo not given),·,·,29.9,·,·,–
COc1cc(/C=C2/C(=O)N(c3ccc(C(=O)O)cc3)N=C2C)cc(OC)c1O,–,–,67.2,–,–,–
COc1cnc(-c2ccccn2)nc1Oc1cccc(C(F)(F)F)c1,–,·,–,·,–,·
O=C(O)Cn1c(C2CC2)nc2ccccc21,·,·,·,–,·,·
O=[N+]([O-])c1cc2c(cc1C=Nn1c(-c3ccccc3)n[nH]c1=S)OCO2,·,–,·,–,·,·
CC(C)[C@H](NC(=O)[C@@H]1Cc2ccccc2CN1)C(=O)NC1CCCCC1,–,–,–,–,–,·
C#CCOc1ccc(/C=C2/C(=O)N(c3cccc(C(=O)O)c3)N=C2C)cc1OC,–,·,34.6,–,–,–
O=C(Nc1nc2ccc(S(=O)(=O)N3CCOCC3)cc2s1)C(c1ccccc1)c1ccccc1,·,·,·,–,·,·
O=C1CC(N2CCOCC2)=NN1c1ccc([N+](=O)[O-])cc1,–,–,104,–,–,–
COc1ccc(NS(=O)(=O)c2cccc(C(=O)N3CCN(C/C=C/c4ccccc4)CC3)c2)cc1,·,·,30.1,·,·,–
COc1ccc(-c2coc3c4c(ccc3c2=O)OCN(c2ccc(F)cc2F)C4)cc1OC,·,·,·,–,·,·
CCCCCn1c(=O)c2ccccc2n2c(CCl)nnc12,–,–,–,–,–,·
Cc1ccccc1OCC(=O)N1N=C(C(F)(F)F)CC1(O)C(C)(C)C (stereo not given),–,–,33.5,–,–,–
CCc1ccc(-c2csc(NC(=O)C3CC(=O)N(c4ccc5c(c4)OCCO5)C3)n2)cc1 (stereo not given),–,–,30,–,–,–
O=C1c2cccc(O)c2C(=O)c2c(O)cccc21,–,·,·,·,–,·
S=c1[nH]nc(-c2cc(-c3ccccc3)n[nH]2)n1N=Cc1ccc(Cl)cc1,·,–,·,–,·,·
CN1N=C(N)c2cn(C3OC(COP(=O)(O)O)C(O)C3O)c3ncnc1c23 (stereo not given),·,·,32.0,–,·,–
COc1cc(C(=O)NCCNC(=O)c2cnccn2)cc(OC)c1OC,–,–,–,–,–,·
COc1ccc(C(CNC(=O)C(=O)NC2CCCC2)N2CCN(C)CC2)cc1 (stereo not given),·,–,–,–,·,·
O=c1cc(-c2ccc(O)c(O)c2)oc2c1ccc1ccccc12,·,–,33.8,–,·,–
COc1ccc(CCS(=O)(=O)NCC2CCN(C(C)C)CC2)cc1,·,·,·,–,·,·
O=C(/C=C/NNC(=O)c1ccc(Br)cc1)c1ccccc1,–,·,–,–,–,·
Cc1cc(C(=O)OCC(=O)N2CCCC2)c2ccccc2n1,–,–,–,–,–,·
O=C(O)CC/C(=C\c1ccc(N2CCCC2)c([N+](=O)[O-])c1)c1nc2ccccc2s1,–,–,33.5,–,–,–
CC(=O)Nc1ccc(/C=N/NC(=S)NC(C)C)cc1,–,·,36.4,·,–,–
Cc1oc2c(c1C(=O)O)C(=O)c1ccccc1C2=O,–,–,67.5,–,–,78.0

# Bioassay records (PubChem BioAssay)
